Most compounds without a hit are left out; they make up all but 2.6% or so of the library.
PAFAH1B3 FP inh – PAFAH1B3 (human) inhibition. recombinant PAFAH1B3, FP-rhodamine probe, fluorescence polarization. 340,000 tested, 0.28% active. inhibition, % at 3.39 µM. Q15102;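 active means inhibition above the screen-wide average of all tested compounds plus 3 SD, cut at about 25% in these data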
Target sequence (Q15102 whole entry, looked up): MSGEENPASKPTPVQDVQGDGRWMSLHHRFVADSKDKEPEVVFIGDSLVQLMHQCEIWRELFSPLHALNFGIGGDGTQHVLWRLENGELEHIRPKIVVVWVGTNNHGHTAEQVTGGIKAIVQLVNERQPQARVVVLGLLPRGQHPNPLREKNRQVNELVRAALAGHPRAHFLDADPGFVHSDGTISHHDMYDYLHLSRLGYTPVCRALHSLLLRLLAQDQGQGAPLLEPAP
PKA-R2B act – activates the human PKA-R2B holoenzyme complex | 340,000 tested, 0.079% active | P22694+P31323 | activation, % at 11.4 µM | PKA-R2B holoenzyme dissociation, Cy5-IP20 fluorescence polarization; R2B truncated from residue 108, S112A mutant; 0% DMSO only, 100% 113 µM cGMP | AID 504700;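 active means activation above a cutoff set at the mean over all compounds plus 3 SD, cut at about 18% in these data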;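 further: higher means more holoenzyme dissociation and a rise in polarization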
pPAFAH FP inh – inhibitors of human plasma PAF acetylhydrolase (pPAFAH); Q13093; recombinant pPAFAH, FP-rhodamine probe fluorescence polarization; inhibition, % at 3.39 µM; 330,000 tested, 1.5% active; AID 463082;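 active means inhibition above the mean inhibition across the screen plus 3 SD, cut at about 25% in these data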;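 further: inhibitors block binding of the rhodamine activity-based probe so polarization drops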
Target sequence (Q13093 whole entry, looked up): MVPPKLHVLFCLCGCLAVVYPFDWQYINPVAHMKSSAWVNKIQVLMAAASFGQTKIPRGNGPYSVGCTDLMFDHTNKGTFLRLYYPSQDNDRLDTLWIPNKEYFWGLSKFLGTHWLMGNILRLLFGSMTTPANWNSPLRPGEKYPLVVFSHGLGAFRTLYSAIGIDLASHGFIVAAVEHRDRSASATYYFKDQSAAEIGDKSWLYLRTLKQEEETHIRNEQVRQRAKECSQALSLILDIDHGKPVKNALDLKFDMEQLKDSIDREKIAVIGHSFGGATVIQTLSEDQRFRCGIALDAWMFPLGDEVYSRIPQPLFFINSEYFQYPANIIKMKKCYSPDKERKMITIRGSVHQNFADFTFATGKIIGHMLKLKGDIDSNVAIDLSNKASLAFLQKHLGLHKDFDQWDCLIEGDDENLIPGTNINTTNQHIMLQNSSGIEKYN
PAFAH1B2 FP inh – PAFAH1B2 (human) inhibition | P68402 | recombinant PAFAH1B2, FP-rhodamine activity probe, fluorescence polarization | inhibition, % at 3.39 µM | 340,000 tested, 1.2% active;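 active means inhibition above the mean of all tested compounds plus 3 SD, cut at about 24% in these data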
PAFAH2 inh – inhibitors of human PAFAH2; 340,000 tested, 0.99% active; recombinant PAFAH2, FP-rhodamine activity probe, fluorescence polarization; inhibition, % at 3.39 µM; Q99487; AID 492956;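 active means inhibition above the mean over all tested compounds plus 3 SD, cut at about 30% in these data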;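 further: inhibitors block probe labeling of enzyme so polarization drops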
PKA-R1A activ – PKA-R1A complex activation; P00514+P68181; PKA-R1A dissociation, Cy5-IP20 fluorescence polarization; scaled: DMSO 0%, 113 µM cGMP 100%; activation, % at 11.4 µM; 340,000 tested, 0.083% active;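 active means percent activation above the mean of all tested compounds plus 3 SD, cut at about 19% in these data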;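 further: higher means more PKAc released from R1A so a rise in polarization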
Large screens that a line does not name were inactive.

COC(=O)CNC(c1ccccc1)c1cc(C)ccc1NC(=O)CNC(=O)OCc1ccccc1 (stereo not drawn)	pPAFAH FP inh 30
CSc1cccc(-c2nnc(NC(=O)c3cccc(N4C(=O)CCC4=O)c3)o2)c1	none
C=CCc1cccc(/C=N/NC(=O)CNc2ccccc2OC)c1O	none
O=C(CNC(=O)c1ccccc1)OCc1nnc(-c2ccccc2)o1	none
CCOC(=O)c1c(C)[nH]c(N=Nc2ccc(C)cc2C)c1C	none
Cc1cc2oc(C(=O)N3CCN(Cc4ccccc4)CC3)c(C)c2cc1C	pPAFAH FP inh 26
O=C(OCc1nnc(-c2cccs2)o1)c1cccnc1Cl	none
CCCCCCCCn1c(=O)c(C(=O)OCC)c(O)c2ccccc21	PAFAH1B2 FP inh 24
CC(OC(=O)c1ccc(Cl)c(S(N)(=O)=O)c1)C(=O)NCc1ccc2c(c1)OCO2 (stereo not drawn)	none
CC(=O)N1CCN(c2ccc(NC(=O)c3ccc([N+](=O)[O-])cc3)cc2)CC1	none
O=C(COC(=O)c1ccc2ccccc2c1O)NCc1ccccc1	none
Cc1cc(NS(=O)(=O)c2ccc(Nc3nc(-c4ccc(C)c(C)c4)cs3)cc2)no1	pPAFAH FP inh 34
CC1(OC(=O)c2cccs2)C(=O)C=C2C=C3CCCN3C=C2C1=O (stereo not drawn)	pPAFAH FP inh 28
O=C(NCC1COc2ccccc2O1)C1CCN(S(=O)(=O)c2ccc(Cl)cc2)CC1 (stereo not drawn)	PAFAH1B2 FP inh 29
O=C(CSc1nnc(COc2ccc(Cl)cc2)o1)NC1CC2CCC1C2 (stereo not drawn)	PAFAH1B2 FP inh 24
C/C(N)=C(/C#N)C(=O)COC(=O)CCS(=O)(=O)c1ccccc1	none
Nc1c(C(=O)NCC2CCCO2)sc2nc3c(c(-c4ccco4)c12)CC/C3=C\c1ccco1 (stereo not drawn)	PAFAH1B3 FP inh 39, PAFAH1B2 FP inh 24, PAFAH2 inh 54 (no result: pPAFAH FP inh)
COc1cccc(CC(=O)OCC(=O)N(C)CC(=O)Nc2ccc(F)cc2)c1	none
O=C(CN1C(=O)C(=O)N(Cc2ccco2)C1=O)Nc1ccccc1	none
Cc1c([N+](=O)[O-])cc(S(=O)(=O)Nc2ccc(-c3ccc(N4CCCC4)nn3)cc2)cc1[N+](=O)[O-]	pPAFAH FP inh 29
COc1cc(NC(=O)CSc2ncnc3scc(-c4ccccc4)c23)c(C(=O)O)cc1OC	pPAFAH FP inh 31
Cc1ccc(NC(=O)COc2coc(CN3CCc4ccccc4C3)cc2=O)c(C)c1	pPAFAH FP inh 24.7
COc1ccc(S(=O)(=O)/N=C2/NC(=O)/C(=C/c3ccco3)S2)cc1	pPAFAH FP inh 32
Cc1nn(-c2ccccc2)c2c1CC(=O)Nc1ccccc1-2	PAFAH1B2 FP inh 31.1 (no result: pPAFAH FP inh)
COc1ccccc1NC(=O)NC(=O)c1ccccc1	none
NC(=O)CC(NC(=O)Cc1ccc(Br)cc1)c1ccc(N2CCCCCCC2)c([N+](=O)[O-])c1 (stereo not drawn)	none
CCc1cc(=O)oc2c3c(cc(OCC(=O)NCCCC(=O)O)c12)OC(C)(C)CC3	pPAFAH FP inh 32, PAFAH2 inh 39
CCN(CC)c1ccc(-c2sc(Nc3ccccc3)n[n+]2-c2ccc(F)cc2)cc1	none
Cc1cccc(NCc2ccc(Br)cc2)n1	PAFAH1B2 FP inh 30
OC(c1ccc(F)cc1)(C1CCCCC1)C(CN1CCOCC1)c1ccccc1 (stereo not drawn)	PAFAH1B2 FP inh 35
O=C(OCC(=O)N1CCc2ccccc2C1)c1c(F)cccc1Cl	none
c1ccc(-c2cc(-c3ccc(N4CCOCC4)cc3)nc3ccccc23)cc1	pPAFAH FP inh 30
COc1cccc(/C=C2/C(=O)NN(c3ccccc3)C2=O)c1	none (no result: pPAFAH FP inh)
Nc1ccccc1-n1nc2ccc3ccccc3c2n1	none (no result: PAFAH1B3 FP inh, pPAFAH FP inh, PAFAH1B2 FP inh, PAFAH2 inh)
O=C(O)CCc1ccc(-c2cccs2)n1CCc1ccccc1	pPAFAH FP inh 33.6
O=C(O)Cc1ccc2c(c1)N(S(=O)(=O)c1cccc(C(F)(F)F)c1)CC(C(=O)O)O2 (stereo not drawn)	PAFAH1B2 FP inh 27
CCC1(CC)NC(=O)N(CC(=O)Nc2sc3c(c2C(N)=O)CCC3)C1=O	pPAFAH FP inh 28
CC(C)(C)CN1C(=O)C(=O)NC[C@@H]1CCCCN	none
O=C(Cc1c[nH]c2ccccc12)N1CCN(S(=O)(=O)c2ccc(Cl)cc2)CC1	none (no result: pPAFAH FP inh)
CC(C)N1CC2(CC(c3ccc(Cl)cc3Cl)=NO2)CN1C(=O)c1ccc(C(C)(C)C)cc1 (stereo not drawn)	none (no result: PAFAH1B3 FP inh, pPAFAH FP inh, PAFAH1B2 FP inh, PAFAH2 inh)
CCOC(=O)c1c(-n2c(C)cc(C=O)c2C)sc2c1CCCC2	none
COc1cccc(C(=O)OCC(=O)NC23CC4CC(CC(C4)C2)C3)c1	pPAFAH FP inh 26.7, PAFAH2 inh 81.6
Cc1ccc(C)c(-c2cc(C(=O)NNC(=S)NCC(C)C)c3ccccc3n2)c1	pPAFAH FP inh 26
COc1ccc(CCNc2ncnc3c2[nH]c2cc(OC)c(OC)cc23)cc1OC	pPAFAH FP inh 28
C=CC[C@@H]1C=C(C)C[C@H](C)C[C@H](OC)[C@H]2O[C@@](O)(C(=O)C(=O)N3CCCC[C@H]3C(=O)O[C@H](/C(C)=C/[C@@H]3CC[C@@H](O)[C@H](OC)C3)[C@H](C)[C@@H](O)CC1=O)[C@H](C)C[C@@H]2OC	none (no result: PAFAH1B3 FP inh, PKA-R2B act, PAFAH1B2 FP inh, PAFAH2 inh, PKA-R1A activ)
Cc1ccccc1NC(=O)Cc1nc(COC(=O)c2ccc(Cl)c(S(N)(=O)=O)c2)cs1	none
Cc1c(O)cc2c(c1O)C(=O)CC(c1ccc(O)cc1)O2 (stereo not drawn)	pPAFAH FP inh 32.2
CC(=O)NC(Cc1c[nH]c2ccccc12)C(=O)OCC(=O)N1CCN(S(=O)(=O)c2ccc(Cl)cc2)CC1 (stereo not drawn)	PAFAH1B2 FP inh 88 (no result: pPAFAH FP inh)
CCc1ccc(S(=O)(=O)/N=C2\C=C(NS(=O)(=O)c3ccccc3)C(=O)c3ccccc32)cc1	PAFAH2 inh 34.1 (no result: pPAFAH FP inh)
COc1ccc(NS(=O)(=O)c2cccc(C(=O)NCCCN3CCCC3=O)c2)cc1	none
COc1cccc(C(=O)NNC(=O)c2ccc(NS(=O)(=O)c3cccs3)cc2)c1OC	pPAFAH FP inh 26
O=C(c1ccccc1)N1CCC(CC2CC(c3cccc(Br)c3)=NO2)(C(=O)NCC2CCCCC2)CC1 (stereo not drawn)	pPAFAH FP inh 26
O=C1CSC(c2ccc([N+](=O)[O-])cc2)N1CCN1CCCCC1 (stereo not drawn)	none
CCOC(=O)N1CCN(C(=O)COC(=O)Cc2ccc(Cl)cc2)CC1	pPAFAH FP inh 34
COc1cccc(/C=C/C(=O)OCC(=O)Nc2ccc(Cl)cn2)c1	PAFAH2 inh 31.5
COc1ccccc1C(=O)N/C(=C\c1cn(C)c2ccccc12)C(=O)NCCCN1CCOCC1	none
O=C(CCN1CCOCC1)NNC(=O)Nc1cccc(Cl)c1	none (no result: pPAFAH FP inh)
C[C@H]1COC(=O)[C@H](Cc2ccc(F)cc2)C/C=C\C[C@@H](CC(=O)N(CCO)Cc2ccccc2)C(=O)N1	none
CCN1CCN(S(=O)(=O)c2ccc(Cl)c(C(=O)NCCc3ccccc3)c2)CC1	none
CCc1nnc(NC(=O)CSc2sc3c(O)cc(=O)[nH]c3c2C#N)s1	pPAFAH FP inh 31.8
O=C(CCC(=O)N(CC(=O)NC1CCCCC1)c1ccc(F)cc1)Nc1ccccn1	none

Screens from PubChem BioAssay.
